FLuc inh: Firefly luciferase inhibition profiling of diverse chemical library using quantitative high-throughput screening. 2.5% of 76,000 active. purified P. pyralis luciferase, luminescence, biochemical. Luciferin 4-monooxygenase (Photinus pyralis), P08659. Potency, µM (doses to about 115 µM), hits mostly inhibitors; further: nearly all actives have a fitted effect of over 65% in size
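Luminescence read by CCD imager after adding enzyme (10nM final) to wells holding compound, titrated in qHTS. Substrates 10uM each D-luciferin and ATP; buffer 50mM Tris acetate pH 7.5, 10mM Mg acetate, Tween-20, BSA.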
NIH3T3 tox: Cytotoxic Profiling in NIH 3T3 Cell Line of Diverse Libraries Using Quantitative High-Throughput Screening | NIH 3T3 viability, CellTiter-Glo ATP luminescence, 48-72 h | Potency, µM (series often up to 96.7 µM), inactives show top-dose activity change, negative = cytotoxicity, actives largely listed as inhibitors | 4.3% of 94,000 active | AID 1345082, 2018; further: nearly all actives have a fitted effect of over 55% in size
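Viability of NIH 3T3 cells after 48 or 72 hr compound treatment at 37 °C was assessed by CellTiter-Glo, with luminescence imaged following a 10 min room-temperature step.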
hNpr1 antagonist: Natriuretic polypeptide receptor (hNpr1) antagonism - Primary qHTS. HEK293 hNpr1 GloSensor cGMP, ANP-stimulated luminescence. Potency, µM (highest dose often 46.3 µM), inactives show at the highest dose activity change, negative = inhibition, actives largely listed as inhibitors. 1.6% of 76,000 active. AID 1347048, 2019; calls by dose curve; further: nearly all actives have a fitted effect of over 60% in size
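HEK293 cells stably expressing human Npr1 and cGMP GloSensor pGS-40F, loaded 2 h with 2% GloSensor reagent, given compound 30 min at room temperature. Luminescence read before and 20 min after 0.1 nM hNppA.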
HEK293 tox: Cytotoxic Profiling in HEK 293 Cell Line of Diverse Libraries Using Quantitative High-Throughput Screening; HEK 293 viability, ATP luminescence (CellTiter-Glo), 48-72 h; Potency, µM (highest dose often 115 µM), for inactives: at the top dose activity change, negative = cytotoxicity, actives largely listed as inhibitors; 6.6% of 94,000 active; AID 1345083, 2018; further: nearly all actives have a fitted effect of over 60% in size
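Luminescence from cellular ATP, measured with CellTiter-Glo, indicates HEK 293 viability. Cells plated at 250 cells/well are treated with compound for 48 or 72 hr at 37 degree Celsius before reagent addition.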
Starred values were filed as active, the others as inactive; [ ] = another dose, or the depositor's remark. Sampled rows, rich in hits. Any-hit rate of the full collection: about 11%. Unless noted, the call rests on the fitted dose curve; in most records, active means well fitted curve in the direction sought with a large enough effect; inconclusive means small, poorly fitted or top-dose-only effect, or another doubt; inactive means no such curve, though single readings can be large; an effect the other way counts as inactive or inconclusive. On the % scale 0 is the no-effect control and ±100 the full control effect; potency means the concentration at half of the fitted maximal effect.

Results for CCCCNC(=O)CC(c1ccc(OC)cc1OC)c1c[nH]c2c(CC)cccc12 (stereo not given) ?
FLuc inh: inactive; NIH3T3 tox: inconclusive; hNpr1 antagonist: -19%; HEK293 tox: inconclusive

What do the screens show for `CN(C)Cc1nnc(C2CC(NC(=O)c3ccc4scnc4c3)C2)n1C` (stereo not given)?
FLuc inh: inactive; NIH3T3 tox: -2%; hNpr1 antagonist: -6%; HEK293 tox: -22%

How did COCCN1CCC2(CCC1=O)CCN(C(=O)Nc1ccc(C(=O)OC)cc1)CC2 do in these assays?
FLuc inh: inactive; NIH3T3 tox: -15%; hNpr1 antagonist: -13%; HEK293 tox: -4%

Results for O=C(NCC1CCN(c2cc(-c3ccccc3)[nH]n2)CC1)c1ccc2nc[nH]c2c1 ?
FLuc inh: inconclusive; NIH3T3 tox: inconclusive; hNpr1 antagonist: -2%; HEK293 tox: 3%

How did Cc1ccccc1N1CCN(C(=O)c2ccc3c(c2)N(C)C2CCCCCN2C3=O)CC1 (stereo not given) do in these assays?
FLuc inh: inactive; NIH3T3 tox: inconclusive; hNpr1 antagonist: 0%; HEK293 tox: 45µM*

Results for COCCOCc1nc(C2CCCCN2C(=O)Nc2cccc(C(F)(F)F)c2)no1 (stereo not given) ?
FLuc inh: inactive; NIH3T3 tox: -22%; hNpr1 antagonist: 1%; HEK293 tox: inconclusive

Results for COc1ccc(CCNC(=O)c2cn3cc(-c4ccc(C(F)(F)F)cc4)sc3n2)cc1 ?
NIH3T3 tox: -19%; HEK293 tox: 0%

Results for Cc1ccc2[nH]c(=O)c(CCC(=O)N3CCN(CC(C)C)CC3)cc2c1 ?
FLuc inh: inactive; NIH3T3 tox: inactive; hNpr1 antagonist: 1%; HEK293 tox: 15%

How did COc1ccc(NC(=O)COc2ccc(-c3nnc4n3CCCC4)cc2)c(OC)c1 do in these assays?
FLuc inh: inactive; NIH3T3 tox: inconclusive; hNpr1 antagonist: 3%; HEK293 tox: -15%

What do the screens show for `COc1ccc(-c2cc(C[C@@H]3CC[C@@H]4OC(=O)NC[C@H]4O3)no2)cc1`?
FLuc inh: inconclusive; NIH3T3 tox: inconclusive; hNpr1 antagonist: 3%[70.6 µM]; HEK293 tox: 100µM*

Results for O=[S+]([O-])(c1ccc(C(F)(F)F)cc1)N1CCC2(CC1)CC(c1cccc(C(F)(F)F)c1)=NO2 ?
NIH3T3 tox: -15%; HEK293 tox: inconclusive

Results for Cn1ncc2c(C(=O)Nc3ccc(Cl)cc3)cc(-c3ccc(C(F)(F)F)cc3)nc21 ?
NIH3T3 tox: -9%; HEK293 tox: inactive

How did CC(C)Cc1cnc(C2CCCN(C(=O)OC(C)(C)C)C2)[nH]1 (stereo not given) do in these assays?
NIH3T3 tox: 89µM*; HEK293 tox: inconclusive

Results for O=C1CC2(CCN([S+](=O)([O-])c3cccc(C(F)(F)F)c3)CC2)Oc2cc(Cl)ccc21 ?
FLuc inh: inactive; NIH3T3 tox: inconclusive; hNpr1 antagonist: 0%; HEK293 tox: 32µM*

Results for O=C(NC1CCN(c2nccc(Nc3ccccc3Cl)n2)CC1)c1ccccc1Cl ?
NIH3T3 tox: inconclusive; HEK293 tox: 40µM*

Results for c1ccc(CCn2cnc3cccnc32)cc1 ?
FLuc inh: 40µM*; NIH3T3 tox: -29%[174 µM]; hNpr1 antagonist: -2%[70.6 µM]; HEK293 tox: -26%[230 µM]

Results for COc1cccc(C(=O)N2CCC(C(=O)N3CCC(N4Cc5ccccc5C4=O)CC3)CC2)c1 ?
NIH3T3 tox: -14%; HEK293 tox: inconclusive

Results for Fc1ccc(-c2cc(CC3(NCc4ccc(OC(F)(F)F)cc4)COC3)no2)cc1 ?
FLuc inh: inactive; NIH3T3 tox: 100µM*; hNpr1 antagonist: inconclusive; HEK293 tox: 79µM*

Results for CC1=C[C@@H](CN2C(=O)C(C)=C(C)C2=O)[C@H](C(C)C)C[C@H]1Cc1nc2c(C)cccc2[nH]1 ?
FLuc inh: inactive; NIH3T3 tox: 22µM*; hNpr1 antagonist: inconclusive; HEK293 tox: 35µM*

Results for CCOC(=O)C1(Cc2cccc(OC)c2)CCCN(C(=O)COc2ccccc2)C1 (stereo not given) ?
FLuc inh: 35µM*; NIH3T3 tox: -13%; hNpr1 antagonist: -2%; HEK293 tox: inconclusive

Results for COCCCn1c(=O)c(C(=O)N(C)C)nc2cccnc21 ?
NIH3T3 tox: -1%[138 µM]; HEK293 tox: 1%[172 µM]

What do the screens show for `Cc1cnc(-c2ccccc2)n1CCC1CCN(C(=O)C2(c3ccccc3)CC2)CC1`?
NIH3T3 tox: inconclusive; HEK293 tox: 35µM*

How did CNC(=O)c1cccc(-c2cnc(Nc3ccc(N4CCOCC4)cc3)c3c2CCO3)c1 do in these assays?
FLuc inh: 0.63µM*; NIH3T3 tox: inconclusive; hNpr1 antagonist: -7%[70.6 µM]; HEK293 tox: 79µM*

What do the screens show for `CC(=O)NCC(=O)N1CCCC(n2cc(-c3nc(-c4ccccc4)no3)nn2)C1` (stereo not given)?
FLuc inh: 35µM*; NIH3T3 tox: -18%; hNpr1 antagonist: -10%; HEK293 tox: -23%

How did COc1cccc(-c2cc3c(=O)n(CC(O)c4ccccc4)ccn3n2)c1 (stereo not given) do in these assays?
FLuc inh: 3.5µM*; NIH3T3 tox: -29%; hNpr1 antagonist: -30%; HEK293 tox: 35µM*

How did CC(C)NC(=O)N1CCN(C(=O)c2nc3cccnc3n(CCc3ccccc3)c2=O)CC1 do in these assays?
NIH3T3 tox: -4%; HEK293 tox: -3%

How did COc1ccc(CN2Cc3[nH]nc(-c4cnc(OC)nc4)c3CC2=O)cc1 do in these assays?
FLuc inh: inactive; NIH3T3 tox: 8.9µM*; hNpr1 antagonist: -12%[70.6 µM]; HEK293 tox: -35%[172 µM]

Results for COc1ccccc1Nc1ccnc(N2CCN(C(=O)c3ccccc3F)CC2)n1 ?
NIH3T3 tox: inconclusive; HEK293 tox: 45µM*

How did Cc1cccc(OCC(=O)N2CCN(C(=O)c3nnn4c3COC(c3ccc(Cl)cc3)C4)CC2)c1 (stereo not given) do in these assays?
FLuc inh: inactive; NIH3T3 tox: -25%; hNpr1 antagonist: 1%; HEK293 tox: -22%

Assay outcomes as filed in PubChem BioAssay.
